Measurements from paper PMC12136788.
Positions count from the first letter of the chain named. The full ranking holds about 24,000 sequences; the median of “enrichment r” is about 0.99, and the highest 2% start at about 3.7. Only a selection was taken, and the highest values are over-represented in it overall.

T1: UNK ZnF1-3 (human, UniProt Q9C0B0 31-174)
T1 sequence: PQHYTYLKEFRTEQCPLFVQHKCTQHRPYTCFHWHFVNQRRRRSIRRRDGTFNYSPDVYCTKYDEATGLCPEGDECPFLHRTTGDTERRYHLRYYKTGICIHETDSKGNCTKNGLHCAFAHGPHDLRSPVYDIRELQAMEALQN

B1: chr2:48026839:48026840:+_ENSG00000116062_ENST00000540021|hu_hu|hu_hu_hu_mus_False|18_48 (ssRNA)
RNA: GGGAGUUCUACAGUCCGACGAUCAUAGUGAGCCACUAGCGUCCUAAAUCUGGAACAGUGGCGGUCAUCCGAAAACUGGCCGAUGAAAAACUUUCCCAGUGAAGUGUCCACAAAGCACACACCAUAUACACGAGUGUGACCAGACAACAGAGGAUUGAGCAUCA
B2: chr11:46405157:46405158:+_ENSG00000110492_ENST00000395566|hu_hu|hu_hu_hu_mus_False|1_18 (ssRNA)
RNA: GGGAGUUCUACAGUCCGACGAUCCCCUCCCCACUUUGGGCACUUGGUGUGGGCGUGAGAGGACAGGCGUGAUUGACAGAGCUGACAGGAAGACAAAAGGCACUGGUGGGUUAUAUCUCGGGCCUGGGGGAGAGGAGGCGUGGGCAACAGAGGAUUGAGCAUCA
B3: chr11:46405157:46405158:+_ENSG00000110492_ENST00000395566|hu_hu|hu_hu_hu_mus_False|18_28 (ssRNA)
RNA: B2 RNA with U111C, U113C, C138G, G139C, G141C, G142C
B4: chr11:46405157:46405158:+_ENSG00000110492_ENST00000395566|hu_hu|hu_hu_hu_mus_False|18_108 (ssRNA)
RNA: GGGAGUUCUACAGUCCGACGAUCCCCUUAGGGGUGGGGGCACUUGGUGUGGGCGUGAGAGGACAGGCGUGAUUGACAGAGCUGACAGGAAGACAAAAGGCACUGGUGGGUUAUAUCUCGGGCCUGGGGGAGAGGAGGGCUCCGCAACAGAGGAUUGAGCAUCA
B5: chr11:46405157:46405158:+_ENSG00000110492_ENST00000395566|hu_hu|hu_hu_hu_mus_False|58_108 (ssRNA)
RNA: B4 RNA with G78A, G83A, A86G, C118U, G126U
B6: chr11:46405157:46405158:+_ENSG00000110492_ENST00000395566|hu_hu|hu_hu_hu_mus_False|8_108 (ssRNA)
RNA: B4 RNA with C118U, G126U, G128A, A132G, G134A, A135G
B7: chr11:46405157:46405158:+_ENSG00000110492_ENST00000395566|hu_hu|hu_hu_hu_mus_False|98_108 (ssRNA)
RNA: B4 RNA with G39C, C40U, A41G, C42G, U43G, U44G, G45A, C118U, G126U
B8: chr6:83878822:83878823:+_ENSMUSG00000030016_ENSMUST00000032088|mus_hu|FALSE|FALSE (ssRNA)
RNA: GGGAGUUCUACAGUCCGACGAUCCUCCUCGAGGAUUAAACCUGGGUCUCGACAUGGCUAUUUUCAAGAAAGCCUGAUUUAAUAAAGUAUAAGGUGGUGUUGAACCAUGUGAGGCAACGGCAUUCAGCUGCUGAAGCGCCAACUCAACAGAGGAUUGAGCAUCA
B9: chr12:67691335:67691336:+_ENSG00000111530_ENST00000540319|hu_mus|motif|central (ssRNA)
RNA: GGGAGUUCUACAGUCCGACGAUCCAUGGAGUCAUUUUUGGACAACUCUGACAACAGAUGUUCAAUAAGGUCUACAAAAACGGUAUUUCCGCAGCUCAUAACUAGGUGGCCAAGAGCAAUAAUUGUUCUUUUCCUCACUGCAAGCAACAGAGGAUUGAGCAUCA
B10: chr15:75216061:75216062:-_ENSG00000178741_ENST00000564811|perfect_dup|motif|central (ssRNA)
RNA: GGGAGUUCUACAGUCCGACGAUCUUUGUCAAGGCCCAGUUCCUCCGGAGUGGAGAUUCCCAGUUCAUUUAAAGUUGGUCGGAGUUCCUGGAUGACAUAGGGGUAGAUUUCCUUAUGAGGUCCUGCUUUGUCCUUAACAACCUCCAACAGAGGAUUGAGCAUCA
B11: chr12:16048344:16048345:+_ENSG00000023734_ENST00000419869|hu_hu|hu_hu_hu_mus_True|8_18 (ssRNA)
RNA: GGGAGUUCUACAGUCCGACGAUCAGAUCGUCCAUAAGUAAUAACCAAAAUCUCUCCUUCAGGAAUAUACUCCAUGCUGCUAACAGACAUAUUAAAAUUCAGAGAUUUCACUUCUGUCAUAGUAGCAUGAUCCCAAAGCCGAACCAACAGAGGAUUGAGCAUCA
B12: chr4:6323411:6323412:-_ENSMUSG00000028245_ENSMUST00000029910|mus_hu|FALSE|FALSE (ssRNA)
RNA: GGGAGUUCUACAGUCCGACGAUCAGAAAAAUAUUUUUAAUGUAGAAAAGAUGAAUAGCUGUAAUGAAAUACAAACCGUUCCUAUACACAGUAAACUUACUAAGAACUGCUAAUCCUUCUCCAGGUUCUUAGAAUCUGGGUACACAACAGAGGAUUGAGCAUCA
B13: chrX:98838459:98838460:+_ENSMUSG00000034160_ENSMUST00000044475|mus_mus|FALSE|FALSE (ssRNA)
RNA: GGGAGUUCUACAGUCCGACGAUCUCCCAAAUUCGAAUAGGCUUCUGCUAGAAGGGGAUUCUGUUUAAUUGCCAAGGUGCUAAAAUGAGCAGAUCUGUCCAGCCUUCGACACUGGAAGUGUAUAGAUGAAAGUAAUAAAAGAACCAACAGAGGAUUGAGCAUCA
B14: chr16:94690093:94690094:+_ENSMUSG00000040785_ENSMUST00000117648|mus_mus|motif|central (ssRNA)
RNA: GGGAGUUCUACAGUCCGACGAUCUGGGACUCCUGUGAGCAGACAGCAUCUUCCCAGGGUAAAAAAAAAAAAUAGCCAAUACGGAUUUAAAAAGUAUUUUAUAAUUGAUUACCAAAAUGUAGAUUAAUUGAAUCAUAAGCACUUCAACAGAGGAUUGAGCAUCA
B15: chr12:42180722:42180723:-_ENSMUSG00000036295_ENSMUST00000043884|mus_hu|mus_mus_mus_hu_True|58_108 (ssRNA)
RNA: GGGAGUUCUACAGUCCGACGAUCCUGUAGGAGCAGAAUCUGUGUGUUAGCUGGCAAUCUGGCUGGGAAAGUUAAAAGCCCUAAAUCAUUACAAUCCACUGUAGAUGCUUCCAUAUAAAUGGAUCUGGGUGUAAACCAAGGCCUCAACAGAGGAUUGAGCAUCA
B16: chr12:16048344:16048345:+_ENSG00000023734_ENST00000419869|hu_hu|hu_hu_hu_mus_True|18_78 (ssRNA)
RNA: B11 RNA with U57C, A135G
B17: chr16:94690093:94690094:+_ENSMUSG00000040785_ENSMUST00000117648|mus_mus|FALSE|FALSE (ssRNA)
RNA: B14 RNA with G82U, G83A
B18: 109710003_109710123_2987_3pUTR_ENSMUSG00000031924_ENSMUST00000034400|mouse|control|control (ssRNA)
RNA: GGGAGUUCUACAGUCCGACGAUCUUCUGCCUCCCAAGUGCUGGGAUUAAAGAUUUAAAAAAAAAAAAGCAUCCUUUUUAUAUAAUAUAAAAUGACAUUACAUUAUCAGUAGUUCAAAAGAAGCCCUGGGUAUUGACGGAUUUCCAACAGAGGAUUGAGCAUCA
B19: chr7:125984895:125984896:+_ENSMUSG00000030982_ENSMUST00000106553|mus_mus|motif|central (ssRNA)
RNA: GGGAGUUCUACAGUCCGACGAUCGUAGAAGGCAAGAGCUUAAAACCAAUCUGUAUAAAAGUAAAAAUAACAAAAACUUCGGAAUUCCAGGAAGAGUUAAUGGCAGCCAAGCAGAUCUUCCAGGAUGUGGCACUGGGACUCCCGCAACAGAGGAUUGAGCAUCA

Biological target: T1, UNK ZnF1-3
Test: nsRBNS (natural sequence RNA bind-n-seq); RBNS binding buffer (assumed for nsRBNS): 25 mM Tris pH 7.5, 150 mM KCl, 3 mM MgCl2, 0.01% Triton X-100, 500 ug/ml BSA, 20 U/ml SUPERase-In, 4 C; UNK is unkempt and MSI1 is Musashi-1; names of the RNAs are library labels; protein concentration not given here; high values mean tight binding

Binder	binding signal
B1	1.2 enrichment R
B2	3.4 enrichment R
B3	3.48 enrichment R
B4	4.17 enrichment R
B5	3.45 enrichment R
B6	4.04 enrichment R
B7	3.34 enrichment R
B8	1.46 enrichment R
B9	0.704 enrichment R
B10	0.656 enrichment R
B11	0.71 enrichment R
B12	1.02 enrichment R
B13	1.64 enrichment R
B14	4.87 enrichment R
B15	1.07 enrichment R
B16	0.91 enrichment R
B17	7.05 enrichment R
B18	2.62 enrichment R
B19	3.93 enrichment R
